Results filed as inconclusive are left out. Active and inactive are the calls of the source. Calls come from the whole dose curve; as a rule, active = well fitted curve in either direction with a large enough effect (not every such curve was filed as active); inconclusive = small, poorly fitted or top-dose-only effect, or another doubt; inactive = flat fitted curve, though single readings scatter.
assay: Stat Signaling Pathway (AID 446); settings: ME-180 (cervical carcinoma) SIE beta-lactamase reporter, IL-6 stimulated, 5 h; at 17.2 µM (top of the series) unless noted
Method: NCGC Assay Overview: The IL-6/STAT signaling pathway was assayed in ME-180 cervical carcinoma cells by a beta-lactamase reporter gene controlled by a STAT Inducible Element (SIE). This reporter is induced by IL-6 at 40 pM AC50 and inhibited by the pan JAK inhibitor, 2-(1,1-Dimethylethyl)-9-fluoro-3,6-dihydro-7H-benz[h]-imidaz[4,5-f]isoquinolin-7-one, at approximately 10 nM AC50. Plated cells were incubated overnight and on the following day, stimulated with 40 pM IL-6 for 5 hrs. The assay was screened at the AC50 of IL-6 activation to identify both inhibitors and activators of IL-6/STAT signaling.
NCGC Assay Protocol Summary: Cells were trypsinized, washed in assay medium (AM, OPTI MEM with 0.5% fetal bovine serum, 0.1 mM nonessential amino acids, 1 mM sodium pyruvate, 10mM HEPES pH 7.3, 100U/ml penicillin, and 100 ug/ml streptomycin) and suspended at 6 x 10e5/ml in AM. Approximately […] cells in 5 uL/well was dispensed into 1536 well plates and the cells were incubated overnight at 37 C. 23 nL of compound were delivered by a pin tool and 1 uL of IL-6 (40 pM final concentration in AM) was added. After centrifugation at 1000 rpm for less than a minute, plates were incubated at 37C for 5 hrs. One uL of detector mix (LiveBLAzerTM, Invitrogen) was added, the plates incubated at room temperature for 2.5 hrs, and fluorescence intensity at 460 and 530 nm emission was measured at 405 nm excitation by an Envision (Perkin Elmer) or Safire II (Tecan). Data were normalized by GeneData to the controls for AC90 stimulation (300 pM IL-6) and to AC90 inhibition (125 nM Jak inhibitor, 40 pM IL-6 in AM).
% is set by controls: 0 for no effect and ±100 for the full control effect.

activity, negative = inhibition, inactive:
CNC(=O)c1ncnnc1N(C)C(=O)NCc1ccccc1 0.797%
Cc1nc(NS(=O)(=O)c2ccccc2)sc1NC(=O)OC(C)C 3.96%
CCOC(=O)CSc1nc(N2CCOCC2)c2c(c1C#N)CC(C)(C)N(C)C2 1.11%
Cc1cc(C)n(S(=O)(=O)/C=C/c2ccccc2)n1 -7.25%
C=CCSc1nnc2n(CCc3ccccc3)c(=O)c3c4c(sc3n12)COC(C)(C)C4 -18.1%
COc1ccc(/C(O)=C2\C(=O)C(=O)N(CCN3CCOCC3)C2c2ccccc2OC)cc1 (stereo not given) -2.59%
COc1ccccc1Nc1ncnc2c1cnn2-c1cccc(C)c1 -6.58%
CN(C)c1ccc(O)c2c1CC1CC3[C@@H](N(C)C)C(=O)C(C(N)=O)=C(O)[C@]3(O)C(=O)C1=C2O (stereo not given in full) -13.5%
O/N=C(\c1ccc2c(c1)OCCO2)C1CCCCC1 -14%
CC(C)OCCCNc1ncnc2c1cnn2-c1ccccc1 -0.244%
Cc1nc(N2CCN(C(=O)c3ccc(Cl)cc3)CC2)c(C#N)c2c1COC(C)(C)C2 -17.4%
COc1ccccc1N1CCN(C2CCN(C(=O)c3cccs3)CC2)CC1 19.6%
CCOc1cc(C2Nc3ccccc3C(=O)N2c2ccccc2OC)ccc1O (stereo not given) 5.03%
CSc1nc(O)c(Cc2ccccc2)c(=O)[nH]1 0.301%
CCN(CC)CCCN1C(=O)C(O)=C(C(=O)c2ccc(C)o2)C1c1ccc(C)o1 (stereo not given) 9.39%
CC(=O)N/C(=N/c1nc(C)cc(C)n1)Nc1ccc(NC(C)=O)cc1 -1.02%
CCCC(CCC(=O)Nc1ccc(C(=O)OCC)cc1)C(=O)O (stereo not given) 3.58%
COc1cc(C2C(C(C)=O)=C(O)C(=O)N2c2ccc(Br)cn2)ccc1O (stereo not given) -8.75%
CC(C)NC(=O)N1CCOCCOCCN(C(=O)NC(C)C)CCOCCOCC1 0.97%
N#CC(C(=O)NC1CCCCC1)c1nc2ccccc2nc1N1CCN(c2ccccc2F)CC1 (stereo not given) -5.87%
CN1CCN(C(=O)CSc2nc(-c3cccs3)ccc2C#N)CC1 -1.05%
COc1cc(C(=O)NCC(=O)n2nc(C)cc2C)cc(OC)c1OC 0.715%
COC(=O)CNc1nc(-c2cccnc2)nc2ccccc12 -8.59%
CC1(C)Cc2nc(NCCCO)c(C#N)cc2CO1 7.31%
COc1ccc(C=NCCC2(O)CC(C)N(C)CC2C)cc1 (stereo not given) 11.9%
CNc1oc(-c2ccc(Cl)cc2)nc1C#N 5.14%
O=c1[nH]c(CN2CCCCC2)nc2c1C1(CCCC1)Cc1ccccc1-2 -7.96%
CCCCNC1=C(Br)C(=O)CC(C)(C)C1 -6.99%
Cc1cc(C)nc(N(C#N)CN2C(=O)c3ccccc3C2=O)n1 0.344%
CCNC(=O)COn1c(SCC(=O)NCC)nc2ccccc2c1=O 8.5%
Cc1ccc(CNC(=O)c2cc3c(=O)n4ccccc4nc3n(Cc3ccco3)c2=N)cc1 22.1%
CCCOC(=O)CSC1=C(C#N)C(c2ccccc2OCC)C(C#N)C(=O)N1 (stereo not given) -11.2%
CCCCc1c(C)c2ccc(OCC(C)=O)cc2oc1=O -0.63%
CC1(C)CC(=O)C=C(NCCO)C1 12.6%
C=C(C)CSc1nnc2n(C)c(=O)c3c4c(sc3n12)CCC4 2.61%
CCOC(=O)CNC(=O)CNC(=O)c1ccc(OCC(C)C)cc1 -1.49%
COc1ccc(C(=O)Nc2cccnc2)cc1C(=O)Nc1cccnc1 -4.76%
COc1c(O)ccc2cnn(-c3ccccc3C)c(=O)c12 25.4%
CCOC(=O)c1c(C)n(C)c2ccc(OC)c(NC(=O)CN3CCSCC3)c12 -8.37%
Cc1ccc(NC(=O)Cn2nc(C)c3ccccc3c2=O)cc1 6.34%
